Bioassay records: PubChem BioAssay, The Scripps Research Institute Molecular Screening Center
Hits are enriched below; roughly 3.5% of the tested compounds scored in any of these assays.
GPR151 ag: activates the human receptor GPR151 | PathHunter beta-arrestin GPR151 cells, luminescence | activation, % at 11.2 µM | 650,000 compounds, 1% hits; in the data active = activation above about 4.9%;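 note: 0% = median of compound wells and 100% = cells with positive control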
TEAD-YAP block: TEAD-YAP interaction inhibition; 640,000 compounds, 1.4% hits; inhibition, % at 9.12 µM; HEK-TIYL cells, TEAD-Gal4/YAP UAS-luciferase luminescence; AID 1259422; in the data active = inhibition above about 32%;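 note: 0% = median of test compound wells and 100% = reference inhibitor wells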
FBW7 activator: human FBW7 E3 ligase activation, primary screen. normalized activity (activation), % at 26.1 µM. Q969H0. AlphaScreen FBW7–phospho-cyclin E peptide binding, activator screen. AID 1259310. 650,000 compounds, 0.13% hits; in the data active = normalized activity above about 1.9%;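 note: purified mutant Fbw7 with reduced substrate affinity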
Target sequence (Q969H0 whole entry, looked up): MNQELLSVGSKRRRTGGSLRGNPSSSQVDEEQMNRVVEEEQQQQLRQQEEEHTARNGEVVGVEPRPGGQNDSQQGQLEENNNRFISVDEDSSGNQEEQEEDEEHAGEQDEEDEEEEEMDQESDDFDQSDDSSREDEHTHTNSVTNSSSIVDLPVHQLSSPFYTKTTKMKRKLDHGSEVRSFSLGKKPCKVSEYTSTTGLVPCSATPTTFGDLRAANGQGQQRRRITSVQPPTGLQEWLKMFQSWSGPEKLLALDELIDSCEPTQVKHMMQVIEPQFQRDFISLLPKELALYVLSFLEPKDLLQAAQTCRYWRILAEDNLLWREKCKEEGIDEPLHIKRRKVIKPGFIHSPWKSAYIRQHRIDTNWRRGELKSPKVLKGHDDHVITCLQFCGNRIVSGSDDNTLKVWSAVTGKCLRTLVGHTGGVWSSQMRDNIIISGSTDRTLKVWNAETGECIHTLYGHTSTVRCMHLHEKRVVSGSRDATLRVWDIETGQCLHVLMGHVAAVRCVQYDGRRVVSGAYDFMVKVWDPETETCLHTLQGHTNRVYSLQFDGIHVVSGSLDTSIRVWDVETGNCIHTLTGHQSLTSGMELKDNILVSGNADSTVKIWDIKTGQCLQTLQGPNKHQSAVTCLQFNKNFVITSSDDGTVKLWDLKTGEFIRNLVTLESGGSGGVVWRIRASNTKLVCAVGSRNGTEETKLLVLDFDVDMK
MITF inh: blocks human microphthalmia-associated transcription factor. AlphaScreen MITF homodimerization, bead proximity signal. inhibition, % at 2.6 µM. 650,000 compounds, 0.91% hits; in the data active = inhibition above about 50%;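 note: 0% = vehicle wells with protein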
MITF confirm: human MITF inhibition, confirmation | shares compounds with MITF inh | AID 1259372 | AlphaScreen MITF homodimerization, biotin/His-MITF beads | inhibition, % at 2.6 µM | 4,700 compounds, 16% hits;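 active = inhibition above a cutoff derived from the DMSO control wells, cut at about 28% in these data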;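 note: 0% = MITF dimer wells with DMSO only; inhibitors lower the bead chemiluminescence by keeping MITF from dimerizing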
AlphaScreen DR: AlphaScreen optical interference, dose response counter-screen; shares compounds with MITF inh; AlphaScreen optical interference counterscreen, cell-free; IC50, µM; 480 compounds, 6% hits; AID 1259373; call rule not given here
AlphaScreen intf2: optically interferes with AlphaScreen signal. shares compounds with MITF inh. LysRS AlphaScreen counterscreen, signal interference, triplicate. inhibition, % at 2.6 µM. 4,700 compounds, 7.6% hits. AID 1259376;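 active = inhibition above a cutoff derived from the DMSO control wells, cut at about 30% in these data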
An asterisk follows results filed as active; / = no result shown.

SMILES | GPR151 ag | TEAD-YAP block | FBW7 activator | MITF inh | MITF confirm | AlphaScreen intf2 | others
O=C(NCCN1CCCCC1)/C(=C/c1ccco1)NC(=O)c1ccccc1 | -1 | 8 | 0 | 11 | / | /
CC1=NN2C(=N)/C(=C/c3cn(Cc4ccc(Cl)cc4)c4ccccc34)C(=O)N=C2S1 | 2 | -6 | 0 | -7 | / | /
COc1ccc(C(=O)NCc2ccccc2Cl)c(OC)c1 | -2 | 0 | 0 | 11 | / | /
O=C(CNCCc1ccccc1)Nc1ccc(C(=O)N2CCCCC2)cc1 | 0 | -13 | 0 | 52* | 10 | 19
O=C(/C=C/c1ccccc1)NCc1ccc(Cl)cc1 | 0 | -2 | 0 | 52* | 4 | -2
COc1cc(CN2CCC(Cn3c(C)nc4ccccc43)CC2)cc(OC)c1 | 0 | 9 | 0 | 59* | 8 | 16
CCc1ccccc1NC(=O)CC1Sc2ccc(C(F)(F)F)cc2NC1=O (stereo not drawn) | 1 | 6 | 0 | 12 | / | /
CN1CCN(CCCCOc2cccc(C=O)c2)CC1 | 1 | -2 | 0 | 61* | 6 | 17
CC(C)c1cccc(OCCOCCNCCN)c1 | 0 | 3 | 0 | 51* | -21 | -1
Cc1ccc(/C=C/C(=O)Nc2sccc2C(N)=O)o1 | -4 | -42 | 1 | 5 | / | /
O=C(Nc1ccc(C(=O)Nc2ccc(C(=O)Nc3ccc(S(=O)(=O)O)c4cc(S(=O)(=O)O)cc(S(=O)(=O)O)c34)cc2)cc1)Nc1ccc(C(=O)Nc2ccc(C(=O)Nc3ccc(S(=O)(=O)O)c4cc(S(=O)(=O)O)cc(S(=O)(=O)O)c34)cc2)cc1 | 1 | / | 0 | 71* | 67* | 7 | AlphaScreen DR=>6.5
CC(=O)OC1C2CC(C1Br)C(C(F)(F)F)(C(F)(F)F)N2 (stereo not drawn) | 0 | -4 | 0 | 55* | -4 | -2
O=C(CSc1nnc(-c2ccco2)n1-c1ccccc1)Nc1ccccn1 | 0 | 7 | 0 | -3 | / | /
CCN(CC)S(=O)(=O)c1ccc2c(c1)c(=O)c(C(=O)N(C)CC(OC)OC)cn2C | 0 | 6 | 0 | 11 | / | /
COc1ccccc1[C@@H]1C[C@H]2CN(Cc3cccc(Cl)c3)C(=O)[C@]23CCCN13 | -1 | 5 | 0 | 10 | / | /
COc1cc(-c2nc(Nc3cc(Sc4ccc(F)cc4)cc([N+](=O)[O-])c3)c3ccccc3n2)cc(OC)c1OC | 0 | -3 | 0 | 5 | / | /
COc1ccc(NC(=O)c2ccccc2NC(=O)c2cccc([N+](=O)[O-])c2C)cc1 | 0 | 2 | 0 | 1 | / | /
COc1ccccc1CN1CCN(C(=O)c2cccnc2)CC1 | 1 | 0 | 0 | 57* | 6 | -8
COCCN1CCCc2ccc(NC(=O)c3ccc(C)cc3)cc21 | -2 | -54 | 1 | 54* | 7 | 2
CC1(C)Cc2c(oc(N)c2C#N)CO1 | 0 | 2 | 0 | 11 | / | /
c1ccc2c(c1)CCN(c1nc(NC3CC3)c3ncn(-c4ccsc4)c3n1)C2 | 2 | 25 | 0 | -1 | / | /
CC(=O)Oc1cc(C(=O)OCC(=O)Nc2ccc(C)cc2)cc(OC(C)=O)c1OC(C)=O | 1 | -5 | 0 | 80* | 56* | 16 | AlphaScreen DR=>7
CCOC(=O)C1=C(N)OC2=C(C(=O)CCC2)C1c1ccc(Cl)cc1 (stereo not drawn) | 0 | -1 | 0 | 89* | -4 | -1
Cc1ccc(C2C3C=CC4(O3)C2C(=O)N(C2CCCC2)C4C(=O)NC2CCCC2)cc1 (stereo not drawn) | 0 | -1 | 0 | -6 | / | /
COc1ccc(-c2nc(Nc3ccccc3)c3ncn(-c4ccsc4)c3n2)cn1 | -2 | 0 | 0 | 16 | / | /
SMILES | GPR151 ag | TEAD-YAP block | FBW7 activator | MITF inh | MITF confirm | AlphaScreen intf2 | others
CCCNC(=O)c1cnc(Nc2nccc3ccccc23)s1 | -1 | -51 | 0 | -1 | / | /
CC1=C(C(=O)Nc2ccc(Cl)cc2)C(c2ccccc2)C(C#N)=C(SCC(=O)Nc2cccc(C)c2)N1 (stereo not drawn) | 0 | 3 | 0 | 13 | / | /
Cc1ccc(-c2n[nH]c(=S)n2/N=C\c2ccc(O)c(O)c2)cc1 | 0 | -11 | 0 | -66 | / | /
COc1ccc(NC(=S)NCC(O)c2ccccc2)c(OC)c1 (stereo not drawn) | 0 | 12 | 0 | 3 | / | /
Cc1ccccc1CN1CCN(Cc2ccncc2)CC1 | 1 | -7 | 0 | 60* | -15 | 0
COc1cc(Nc2cc(C)nc(N3CCc4ccccc4C3)n2)cc(OC)c1OC | 2 | 3 | 0 | 5 | / | /
COc1ccccc1CN1CCC(C(=O)N2CCN(Cc3ccccc3)CC2)CC1 | 1 | 15 | 0 | 52* | 10 | 10
O=C(NC1CCCCC1)C(c1ccncc1)N(C(=O)C(F)(F)F)C1CC1 (stereo not drawn) | 1 | -4 | 0 | 11 | / | /
CCOC(=O)C1=C(CN2CCN(C)CC2)NC(=O)NC1c1cc(C)ccc1C (stereo not drawn) | -1 | 2 | 0 | -8 | / | /
c1ccc(-n2cnc3c(Nc4ccc5c(c4)OCO5)nc(Nc4ccncn4)nc32)cc1 | 0 | -39 | 0 | -3 | / | /
COc1cccc(CN2CCN(Cc3ccc(OC)cc3OC)CC2)c1 | -2 | -1 | 0 | 81* | 13 | 15
COCCNC(=O)c1cn(C2CCCCC2)c(=O)c2c1c1ccccc1n2C | -1 | 11 | 0 | 9 | / | /
CC[C@H](C)[C@@H]1NC(=O)[C@H]2CN(C(=O)NCc3ccccc3)CCN2C1=O | -1 | 9 | 0 | 74* | 66* | -7 | AlphaScreen DR=>6.5
C=CCc1ccc(OC)c(OCc2ccccc2)c1 | -1 | 3 | 0 | 22 | / | /
COc1ccc(CCC(=O)N2CCC(Cn3c(C)nc4ccccc43)CC2)cc1 | 1 | 15 | -1 | 78* | 16 | 18
CCN1C(C(=O)c2ccccc2)=C(NC(=O)c2ccc(C)cc2)c2ccccc2S1(=O)=O | -1 | -1 | 0 | 54* | -1 | 0
O=C(CNCc1ccccc1Cl)Nc1ccc(C(=O)N2CCCCC2)cc1 | 0 | 0 | 0 | 72* | 16 | 18
COCCN=c1scc(-c2ccco2)n1/N=C/c1ccc(O)c(O)c1O | 0 | -9 | 0 | 41 | / | /
O=C(NNC(=S)Nc1ccc(F)cc1)c1ccc(O)cc1 | 0 | -51 | 0 | 11 | / | /
NC(=O)NC(=O)COC(=O)c1c2c(nc3ccccc13)/C(=C\c1ccco1)CCC2 | -1 | -4 | 0 | 61* | 79* | -7 | AlphaScreen DR=>7
Cc1ccc(-c2ncn(-c3ccc(Nc4cc(-n5cnc(Nc6ccccc6)n5)c(F)cn4)cc3)n2)cn1 | -1 | -4 | 0 | 91* | 52* | -10 | AlphaScreen DR=>6.5
COCCn1c(CCC(=O)NCc2ccco2)nc2cccnc21 | 0 | 4 | 0 | 4 | / | /
COc1cccc(CN2CCCCC2c2cccnc2)c1OC (stereo not drawn) | 0 | -6 | 0 | 73* | 14 | 14
CCN1CCN(C(c2ccc(C)cc2)c2nnnn2C(C)(C)CC)CC1 (stereo not drawn) | 0 | -3 | 0 | 52* | 7 | 21
